Compound activity from PubChem.
CHX counter – Cycloheximide Counterscreen for Small Molecule Inhibitors of Shiga Toxin; AID 2314, 2010; max response, %; actives 12% (n = 300,000); cell reporter, cycloheximide protein synthesis inhibition counterscreen; in the data active = max response mostly above about 13%, no sharp cut-off; inactive = mostly below about 14%; also: read at 38.3 µM for the half of the compounds with a filed dose
Shiga inhibitor – A qHTS for Small Molecule Inhibitors of Shiga Toxin; Vero cells, Shiga toxin protein synthesis inhibition reporter; inhibition, % at 38.7 µM; actives 9.2% (n = 290,000); AID 2315, 2010; in the data active = inhibition mostly above about 28%, no sharp cut-off; inactive = mostly below about 43%
Pf growth 48h – Primary qHTS for delayed death inhibitors of the malarial parasite plastid, 48 hour incubation; AID 504832, 2011; actives 5.9% (n = 310,000); Potency, µM (titrated, usually from 28.7 µM), actives largely listed as inhibitors; P. falciparum luciferase growth in erythrocytes, 48 h
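First compound was added to culture medium, then infected red cells at 0.1% parasitemia and 2% hematocrit (final). After incubation at 37 C under 5% CO2, luciferase detection reagent was dispensed and light output recorded.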
Pf growth 96h – Primary qHTS for delayed death inhibitors of the malarial parasite plastid, 96 hour incubation | P. falciparum luciferase reporter growth, 96 h | Potency, µM (series often up to 28.7 µM), usual class: inhibitors | actives 6.9% (n = 320,000)
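Parasite growth measured via integrated firefly luciferase reporter in P. falciparum. Infected erythrocytes at 2% hematocrit, 0.05% parasitemia final were treated 96 hours at 37 C under 5% CO2, and luminescence was read.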
AMA1 RON2 block – qHTS for Inhibitors of AMA1-RON; Towards Development of Antimalarial Drug Lead: Primary Screen; AlphaScreen AMA1-biotinylated RON2 peptide binding; Potency, µM (series often up to 58.2 µM), most hits filed as inhibitors; actives 0.2% (n = 360,000); AID 720542, 2013; also: nearly all actives have a fitted effect of over 45% in size
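AMA1 (3D7) with his tag at 25 nM final met compounds first, then biotinylated RON2 peptide at 25 nM; detection used donor plus acceptor beads, 10 µg/mL apiece, read by AlphaScreen after 30 min at room temperature.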
HCV inh – qHTS Assay for Inhibitors of Hepatitis C Virus (HCV); Huh7.5.1 HCVcc-Cre infection, luciferase reporter, 44 h; Potency, µM (series often up to 41.8 µM), actives largely listed as inhibitors; actives 3.4% (n = 340,000); AID 651820, 2012
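Infectious HCVcc-Cre (~0.5 moi) was added to cells just after compound, with cells seeded 4 h earlier at 1,000 per well. Luciferase activity after 44 h culture reported infection; substrate was incubated 15 min at room temperature before reading.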
A number is an active result. This is a sample that favours compounds with a hit; in the whole collection about 21% have one here. Unless noted, calls follow the shape of the dose curve; as a rule, active = well fitted curve in the direction sought with a large enough effect; inconclusive = small, poorly fitted or top-dose-only effect, or another doubt; inactive = no such curve, though single readings can be large; an effect the other way counts as inactive or inconclusive.

What do the screens show for `COc1cccc(CNc2ncc(Br)cc2Br)c1O`?
CHX counter: 66; Shiga inhibitor: 61; Pf growth 48h: inactive; Pf growth 96h: inactive; AMA1 RON2 block: inactive; HCV inh: inconclusive

How did CNS(=O)(=O)c1ccc2c3c(cccc13)C(=O)N2 do in these assays?
CHX counter: inactive; Shiga inhibitor: inactive; Pf growth 48h: inactive; Pf growth 96h: inactive; AMA1 RON2 block: inactive; HCV inh: inactive

What do the screens show for `COc1cc(/C=C(\C#N)c2nc3ccccc3[nH]2)c([N+](=O)[O-])cc1OCc1ccccc1`?
CHX counter: inactive; Shiga inhibitor: inactive; Pf growth 48h: 2.6µM; Pf growth 96h: inactive; AMA1 RON2 block: inactive; HCV inh: 7.1µM

How did Cc1ccc(CNc2nc3ccccc3n2C)cc1 do in these assays?
CHX counter: 23; Shiga inhibitor: inactive; Pf growth 48h: inactive; Pf growth 96h: inactive; AMA1 RON2 block: inactive; HCV inh: inactive

How did CC(OC(=O)/C=C/c1ccc(Br)cc1)C(=O)N1CCOCC1 (centres undefined) do in these assays?
Pf growth 48h: inactive; Pf growth 96h: inactive; AMA1 RON2 block: inactive; HCV inh: inactive

Results for CCOC(=O)c1ccc(NC(=O)CSc2nc(C)cc(=O)[nH]2)cc1 ?
CHX counter: inactive; Shiga inhibitor: inactive; Pf growth 48h: inactive; Pf growth 96h: inactive; AMA1 RON2 block: inactive; HCV inh: inactive

What do the screens show for `O=C(COC(=O)C1COc2ccccc2O1)c1ccccc1` (centres undefined)?
AMA1 RON2 block: inactive

How did COc1ccc(-n2nc(C(=O)NCC(=O)Nc3cc(OC)c(OC)c(OC)c3)c3ccccc3c2=O)cc1 do in these assays?
CHX counter: inactive; Shiga inhibitor: inactive; Pf growth 48h: 9.3µM; Pf growth 96h: inactive; AMA1 RON2 block: inactive; HCV inh: inactive

How did CCC(=O)Nc1nc(NCc2ccccc2OC)n(-c2ccccc2)n1 do in these assays?
CHX counter: inactive; Shiga inhibitor: inactive; Pf growth 48h: inactive; Pf growth 96h: inactive; AMA1 RON2 block: inactive; HCV inh: inactive

Results for CC(C)(C)OC(=O)C[C@@H]1C/C=C\C[C@H](CC(=O)NCCO)C(=O)N2CCC[C@@H]2COC1=O ?
AMA1 RON2 block: inactive; HCV inh: inactive

How did Cc1ccc(-c2nnc(-c3ccccc3)o2)cc1Br do in these assays?
AMA1 RON2 block: inactive; HCV inh: inactive

What do the screens show for `FC(F)(F)c1ccc2c(c1)ncn2C1CCN(Cc2nnnn2C2CCCCC2)CC1`?
CHX counter: inactive; Shiga inhibitor: inactive; Pf growth 48h: 4.15µM; Pf growth 96h: inactive; AMA1 RON2 block: inactive; HCV inh: inconclusive

What do the screens show for `C=C(C)COc1ccc(-c2[nH]ncc2Oc2ccccc2OCC)c(O)c1`?
CHX counter: inactive; Shiga inhibitor: inactive; Pf growth 48h: 1.31µM; Pf growth 96h: 1.17µM; AMA1 RON2 block: inactive; HCV inh: inconclusive

Results for COc1ccc(C2=NN(C(=O)CCC(=O)O)C(c3ccc([N+](=O)[O-])cc3)C2)cc1 (centres undefined) ?
CHX counter: inactive; Shiga inhibitor: inactive; Pf growth 48h: inactive; Pf growth 96h: inactive; AMA1 RON2 block: inactive; HCV inh: inactive

What do the screens show for `Oc1ccc(-n2nnnc2SCc2ccccc2Br)cc1`?
CHX counter: inactive; Shiga inhibitor: inactive; Pf growth 48h: inconclusive; Pf growth 96h: 13µM; AMA1 RON2 block: inactive; HCV inh: inactive

Results for COc1ccc2oc(C(=O)N(C)CCOc3ccccc3)c(C)c2c1 ?
CHX counter: 38; Shiga inhibitor: 83; Pf growth 48h: inactive; Pf growth 96h: inactive; AMA1 RON2 block: inactive; HCV inh: inactive

How did CCOC(=O)N1C(COCc2ccccc2)C=CCS1(=O)=O (centres undefined) do in these assays?
CHX counter: 77.9; Shiga inhibitor: 180.8

What do the screens show for `O=C1C2CC=CCC2C(=O)N1c1cccc(OS(=O)(=O)c2ccc3ccccc3c2)c1` (centres undefined)?
CHX counter: inactive; Shiga inhibitor: inactive; Pf growth 96h: 3.29µM; AMA1 RON2 block: inactive; HCV inh: inactive

What do the screens show for `COCCCn1c(SCC(=O)N2CCOCC2)nc2ccccc2c1=O`?
CHX counter: inactive; Shiga inhibitor: inactive; Pf growth 48h: inactive; Pf growth 96h: inconclusive; AMA1 RON2 block: inactive; HCV inh: inactive

Results for COC(=O)c1sc(-c2cccs2)cc1N ?
CHX counter: 40; Shiga inhibitor: 47; Pf growth 48h: inactive; Pf growth 96h: inactive; AMA1 RON2 block: inactive; HCV inh: inconclusive

What do the screens show for `Nc1cc(N)cc(C(=O)c2ccccc2)c1`?
AMA1 RON2 block: inactive

Results for C/C=C/c1cccc(-c2nc(C(=O)N3CCCCC3)cc3c2[C@@H](CCO)N(C(=O)NC(C)C)C3)c1 ?
AMA1 RON2 block: inactive

What do the screens show for `CN1CCN(CCCNC(=O)c2ccc(CS(=O)(=O)c3ccc(Br)cc3)o2)CC1`?
CHX counter: inactive; Shiga inhibitor: inactive; Pf growth 96h: 8.3µM; AMA1 RON2 block: inactive; HCV inh: inactive

Results for NS(=O)(=O)c1ccc(CNC(=S)NC2CC2)cc1 ?
CHX counter: inactive; Shiga inhibitor: inactive; Pf growth 48h: inactive; Pf growth 96h: 2.1µM; AMA1 RON2 block: inactive; HCV inh: inactive

Results for C=C(C)COc1ccc(-c2[nH]ncc2Oc2cccc(OC)c2)c(O)c1 ?
CHX counter: inactive; Shiga inhibitor: inactive; Pf growth 48h: 9.28µM; Pf growth 96h: 8.28µM; AMA1 RON2 block: inactive; HCV inh: inconclusive

What do the screens show for `Cc1cccc(CC(=O)NCCS(=O)(=O)N2CCN(c3cccc(Cl)c3)CC2)c1`?
Pf growth 48h: inconclusive; Pf growth 96h: inactive; AMA1 RON2 block: inactive; HCV inh: inconclusive

Results for Cc1ccc(S(=O)(=O)Nc2cc(S(=O)(=O)c3ccc(C)cc3)c(O)c3cccnc23)cc1 ?
CHX counter: inactive; Shiga inhibitor: inactive

What do the screens show for `Cn1cc(/C=C2\SC(=O)N(c3ccccc3)C2=O)c2ccccc21`?
CHX counter: 19.1; Shiga inhibitor: inactive; Pf growth 48h: inactive; Pf growth 96h: inactive; AMA1 RON2 block: inactive; HCV inh: inactive
